In the supplement of paper PMC6555819:

Columns and labels:
Experiment in all cases: PBM binding z-score (relative to random genomic background probes); higher = stronger binding; sequences stand for … in GC…GCGATTGACAGCGTAGAATGAAGG
[1] = test system: FXR:RXRa (NR concentration 270 nM, RXRa partner concentration 90 nM)
Procedure, shortened: (§1)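 Binding z-scores take random background probes as their reference. They come from custom Agilent 4×180K protein-binding microarrays incubated 1 h with ligand-free nuclear receptor dimers, with antibodies against each partner (one per run) detecting binding. Scanned fluorescence was regression-normalized.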

[2] = test system: LXRa:RXRa (NR concentration 270 nM, RXRa partner concentration 90 nM)
Procedure, shortened: as §1

[3] = test system: LXRa homodimer (NR concentration 270 nM)
Procedure, shortened: as §1

[4] = test system: LXRb:RXRa (NR concentration 270 nM, RXRa partner concentration 90 nM)
Procedure, shortened: as §1

[5] = test system: LXRb homodimer (NR concentration 270 nM)
Procedure, shortened: as §1

[6] = test system: PPARg:RXRa (NR concentration 180 nM, RXRa partner concentration 90 nM)
Procedure, shortened: as §1

[7] = test system: PPARg:RXRa 270nM:90nM, anti-RXR (NR concentration 270 nM, RXRa partner concentration 90 nM)
Procedure, shortened: as §1

[8] = test system: PPARg:RXRa 30nM:10nM, anti-RXR (NR concentration 30 nM, RXRa partner concentration 10 nM)
Procedure, shortened: as §1

[9] = test system: PPARg:RXRa 90nM:30nM, anti-RXR (NR concentration 90 nM, RXRa partner concentration 30 nM)
Procedure, shortened: as §1

[10] = test system: PPARa:RXRa (NR concentration 270 nM, RXRa partner concentration 90 nM)
Procedure, shortened: as §1

Sequence | PBM binding z-score [1] | PBM binding z-score [2] | PBM binding z-score [3] | PBM binding z-score [4] | PBM binding z-score [5] | PBM binding z-score [6] | PBM binding z-score [7] | PBM binding z-score [8] | PBM binding z-score [9] | PBM binding z-score [10]
CCTACTGGGCCAATGTCATTGATCAGTCAAAGCA | -0.931 | -0.71 | -0.956 | -0.421 | -0.826 | 0.865 | 0.774 | -0.129 | 0.12 | –
CAAACTAGGTCAAGGTCAAAGTAGGTTTGTGCCA | 7.18 | 5.78 | 4.55 | 4.82 | 1.64 | – | 8.19 | 6.7 | 8.63 | 6.41
AGTCAAAGTTCAGGACGAGGTAAAGTAAAGCACG | 4.27 | 3.89 | 1.34 | 1.9 | 0.465 | – | 4.89 | 1.9 | 4.21 | 3.54
ACTAGAAGGCCAAGGGTCACTCAAGATTAGTCCG | 3.27 | 3.28 | 0.426 | 3.25 | -0.267 | – | 7.08 | 5.69 | 7.96 | 4.51
AAAATGAGGTTAAGATCAGGGAAACAGAATACAT | 2.83 | 2.62 | 0.171 | 2.1 | 0.347 | – | 2.67 | 1.16 | 2.41 | 4.04
CGTCCAAGGTCAGCAGGTCAGAGAAAGCGACGTG | 6.51 | 4.01 | 0.793 | 3.26 | -0.208 | – | 5.15 | 1.61 | 3.69 | 4.78
CCTACTGGGCCAAGCTCATTGATCAGTCAAAGCA | -0.645 | -0.823 | -0.557 | -0.699 | -1.01 | – | 0.223 | -0.794 | -0.165 | 0.0972
CCTTACGGGTCACGGTTATAGCACGGGTGGTACG | 5.96 | 4.01 | 0.000447 | 3.23 | -0.179 | – | 5.89 | 2.69 | 4.69 | 5.56
ATCTCTAGGTTAAAGTTCAGTGAATCCCGAGGAT | 2.96 | 3.76 | 3.34 | 2.61 | 1.62 | – | 8.62 | 8.86 | 9.27 | 5.59
GCTATTAGGTGAAAGGGCAACCGAATGATTCTCG | 0.916 | 1.33 | -0.0501 | 1.25 | -0.402 | – | 8.6 | 8.54 | 9.84 | 5.57
ATATGTAGGTCAGGGTCATTCAGAAAGTAGGGAA | 5.82 | 4.89 | 1.68 | 5.11 | 2.07 | – | 7.66 | 6.11 | 7.76 | 6.06
ACTTACGGGTCAAGGAGGTTATAGCACGCGTATA | 6.35 | 4.93 | 1.1 | 4.17 | 0.922 | – | 5.1 | 2.1 | 3.84 | 5.72
GATACAGGGTCAAGGCCAGAATACGCGTATTGAT | 6.98 | 4.25 | 0.231 | 4.25 | 0.223 | – | 5.74 | 2.61 | 4.58 | 5.84
ACTTACGGGTCAACGAAGTTATAGCACGCGTATA | 6.23 | 4.01 | 0.164 | 3.62 | 0.73 | – | 4.81 | 1.85 | 3.63 | 5.47
CCTACTGGGCCAAAAAGGCCATTGATGCCGATAA | -0.133 | -0.247 | -0.15 | -0.244 | -1.1 | – | 0.7 | -0.443 | 0.151 | 0.629
CCTGCTAGGTCATGGTCAGGTAATCTACAGTATG | 3.64 | 2.62 | 0.355 | 1.7 | -0.354 | 2.37 | 2.82 | 0.671 | 1.75 | –
TATACAGGGTCTAAGGCCAGAGTACGAATGTCGA | 0.41 | 0.239 | 0.14 | 0.157 | 0.936 | 1.09 | 1.86 | 0.951 | 1.51 | –
TAGCCTAGGTCATGCGGGCCAGTATAGTGTCGGC | 3.95 | 3.16 | 0.141 | 1.55 | -0.409 | 1.98 | 2.32 | -0.028 | 1.01 | –

Sequence | PBM binding z-score [1] | PBM binding z-score [2] | PBM binding z-score [3] | PBM binding z-score [4] | PBM binding z-score [5] | PBM binding z-score [6] | PBM binding z-score [7] | PBM binding z-score [8] | PBM binding z-score [9] | PBM binding z-score [10]
CGTCCAAGCTCAGCAGGTCAGTGAAAGCGACGTG | -0.394 | -0.404 | -0.449 | 0.048 | -1.03 | -0.464 | -0.756 | -1.14 | -0.879 | –
CCTACTGGGCCATTCAGAGGTCATTGTTCATATG | 2.55 | 4.4 | 6.96 | 3.77 | 0.5 | 1.98 | 3.18 | 0.535 | 2.16 | –
AGATTGAGGTTACCAAAGATCAGGGAAACGCTTG | 2.33 | 6.22 | 0.108 | 3.17 | -0.201 | 2.04 | 2.22 | 0.623 | 1.49 | –
AGTCAAAGTTCAGGACGAGGTAATGTAAAGCACG | 4.1 | 3.43 | 1.28 | 1.77 | 0.372 | 4.31 | 4.68 | 2.03 | 4.01 | –
TGACTGAGGTTAAAGATCAGGGAACGTGGCGTCG | 2.91 | 2.35 | -0.224 | 1.69 | -0.22 | 3.09 | 3.98 | 2.03 | 3.59 | –
TCTAGTTGGTCAAAGGCCACACACTCGAAATGCG | 0.691 | 0.811 | 0.139 | 0.867 | -0.181 | 6.54 | 7.01 | 6.34 | 7.68 | –
AGAATGAGGTTAACAAAGATCAGGGAAACGCTTG | 2.66 | 5.37 | 0.105 | 2.63 | -0.171 | 2.62 | 2.59 | 1.09 | 1.88 | –
ACTTACGGGTCAACGGGGTTATAGCACGCGTATA | 6.95 | 4.81 | 0.682 | 5 | 0.93 | 6.4 | 5.83 | 2.51 | 4.14 | –
TCTCGGAGGACACGAAAAGTCAGAGCTCGACATC | 0.557 | 0.0964 | -0.301 | -0.0523 | -0.795 | 0.122 | 1.13 | 2.15 | 1.59 | –
CCTGCTAGTTCAATGGTCAGCTAAAGCAGCTCGC | -0.115 | 0.171 | -0.297 | 0.044 | -0.17 | -0.523 | 0.0511 | -0.764 | -0.0476 | –
AGAATGAGGTTACCAGAGATCAGGGAAACGCTTG | 2.17 | 6.18 | -0.181 | 3.62 | -0.177 | 2.77 | 2.74 | 0.897 | 1.85 | –
TAGCCTAGGTCATAGGCCAGTATACCACGCGAAC | 4.26 | 3.46 | 0.285 | 2.09 | -0.0669 | 4.51 | 4.54 | 2.36 | 4.03 | –
CAATCTAGGTCAAAGGTCAAAGTCGAGCCAACCA | 8.46 | 7.47 | 6.51 | 7.41 | 3.28 | 14 | 11.2 | 12.9 | 13.1 | –
CATACTAGGTCAAAGGTCAAAGTCGAGCCAACCA | 8.57 | 7.39 | 7.06 | 7.48 | 3.69 | 13.2 | 10.9 | 12.6 | 12.5 | –
TCATATAGGTAATAGGTGAAAGTCGGTGTGGTAA | 1.15 | 1.11 | 0.316 | 1.18 | 0.0131 | 6.6 | 6.84 | 6.19 | 7.27 | –
AGAATGAGGTTACACGTAGATCAGGGAAGAAAGT | 2.62 | 1.97 | -0.126 | 1.74 | -0.022 | 2.84 | 2.76 | 0.95 | 1.91 | –
AGTCAAATTTCACTAGGTAACGTAAGATTCAGCT | -0.177 | -0.14 | -0.0488 | 0.0425 | 0.175 | 0.5 | 0.334 | 0.197 | -0.0408 | –
CAAACTAGGTCAAAGGTCAAAATCGAGCCAACCA | 8.54 | 7.06 | 4.95 | 7.22 | 3.3 | 13.4 | 11.8 | 13.7 | 14.5 | –
